# Data: article PMC5540273 (PLoS ONE, 2017)
# Test system: FLT3-autoinhibited
# Conditions: concentration: 1 μM, replicates: in singlicate; n = 1
# 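Also: KINOMEscan kinase panel screen.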
row,Structure (SMILES),%Inh
1,C[C@@H]1CC[C@H](C(=O)NC2CCCCC2)CN1c1cc(-c2ccc3c(N)n[nH]c3c2)nc(N)n1 [GSK2291363],9%
2,Cc1nc(N(C)[C@H]2CN(C(=O)CC#N)CC[C@H]2C)c2cc[nH]c2n1,0%
3,Nc1nccc2scc(-c3ccc4c(c3)CCN4C(=O)Cc3ccccc3)c12 [GSK2576924],3%
4,COc1cc(OC)cc(-c2cc3cnc(N)nc3nc2NC(=O)NC(C)(C)C)c1,0%
5,O=C(Nc1n[nH]c2cc(-c3ccccc3F)ccc12)C1CC1 [SB-733371],0%
6,CCCNC(=O)Nc1ccc(Oc2ncnc3ccn(C)c23)cc1,2%
7,COc1cc2ncn(-c3cc(OCc4ccncc4Br)c(C(N)=O)s3)c2cc1OC [GW854278],22%
8,Cc1nn2c(=O)cc(N3CCOCC3)nc2n1Cc1cccc(Cl)c1Cl [GSK2342769],9%
9,Cc1c(Cn2c(C)nn3c(=O)cc(N4CCO[C@H](C)C4)nc23)cccc1C(F)(F)F [GSK2373690],0%
10,COc1cc2nccc(Nc3ccc(OCc4ccc(NC(C)=O)cc4)cc3)c2cc1OC.Cl [GW440135],0%
11,Cc1cccc(-c2nc(Nc3ccc4c(cnn4C)c3)c3ccccc3n2)n1 [GW876731],0%
12,CCCC(=O)Nc1n[nH]c2ncc(-c3cccc4ccccc34)cc12 [SB-642057],5%
13,FC(F)(F)c1ccc(-c2ncn(CCCN3CCOCC3)c2-c2ccncc2)cc1 [SB-217780],23%
14,OCCCNc1nccc(-c2c(-c3cccc(C(F)(F)F)c3)nn3cc(C(F)(F)F)ccc23)n1 [GW630813],0%
15,COc1cc(Nc2nccc(N3CCC(NC(=O)C4COc5ccccc5O4)C3)n2)cc(OC)c1OC (centres unmarked) [GSK1379761],0%
16,CCc1ccc(-c2ccc3c(c2)-c2nn(C)cc2S(=O)(=O)N3C)cc1,0%
17,COc1cc(Nc2nccc(N3CCC(NC(=O)C(C)c4ccc(Cl)cc4)C3)n2)cc(OC)c1OC (centres unmarked) [GSK1379757],0%
18,CCS(=O)c1ccc(-c2coc3ccc(-c4nnc(C)o4)cc23)cc1 (centres unmarked),0%
19,O=C1NC(=O)C(c2ccccc2)=C1Nc1cccc(O)c1 [SB-390534],5%

row,Structure (SMILES),%Inh
1,COc1cccc(-n2cnc3c(N)ncnc32)c1 [SKF-97416],9%
2,COc1cc2ncn(-c3cc(OCc4ccncc4)c(C(N)=O)s3)c2cc1OC [GSK336313],0%
3,COC(=O)c1c(-c2ccccc2)c2cc(Br)ccc2c(=O)n1Cc1ccc(S(C)(=O)=O)cc1,0%
4,Nc1ncnc2c1ncn2-c1cccc(F)c1 [SKF-97560],35%
5,Nc1n[nH]c2nnc(-c3ccccc3)c(-c3ccccc3)c12 [GW554060],0%
6,Cc1ccc(-c2ccc3c(ccc4sc5c(c43)NC[C@@H](C)N=C5N(C)C)n2)cn1,0%
7,COc1cc2ncn(-c3cc(OCc4ccc(S(C)(=O)=O)cc4)c(C(N)=O)s3)c2cc1OC [GW869979],14%
8,Cl.NS(=O)(=O)c1cccc(Nc2cc(-c3ccc(F)cc3)n[nH]2)c1 [GW824645],77%
9,COc1cccc(C2=C(N(C)c3ccccc3)C(=O)NC2=O)c1 [SB-334865],0%
10,CCn1c(-c2ccoc2)nc2cnccc21 [SB-733887],65%
11,COc1cc2nccc(Nc3cccc(Oc4ccccc4)c3)c2cc1OC.Cl [GW284543],10%
12,CCC(=O)c1c(-c2ccccc2)c2cc(Cl)ccc2c(=O)n1Cc1cc(S(C)(=O)=O)n(CC(N)=O)n1,0%
13,CCn1c(-c2nonc2N)nc2ccccc21 [SB-693162/GW549034],52%
14,CN(C)c1cc(-c2ccc3c(N)n[nH]c3c2)nc(N)n1 [GSK2219329],0%
15,Cc1ccccc1COc1cc(-n2cnc3cc(Cl)ccc32)sc1C(N)=O [GW813349],3%
16,Cl.c1ccc(Cn2cnc3cc(Nc4ncnc5ccccc45)ccc32)cc1 [GW272142],0%
17,Nc1ncnc2c1ncn2-c1cccc2ccccc12 [SKF-97184],0%
18,COc1ccc(CNC(=O)NC2CCN(c3ccnc(Nc4ccc(F)cc4)n3)C2)cc1 (centres unmarked) [GSK1379706],0%

# Test system: FLT3
# Conditions: concentration: 1 μM, replicates: in singlicate; n = 1
row,Structure (SMILES),%Inh
1,C[C@@H]1CC[C@H](C(=O)NC2CCCCC2)CN1c1cc(-c2ccc3c(N)n[nH]c3c2)nc(N)n1 [GSK2291363],9%
2,Cc1nc(N(C)[C@H]2CN(C(=O)CC#N)CC[C@H]2C)c2cc[nH]c2n1,5%
3,Nc1nccc2scc(-c3ccc4c(c3)CCN4C(=O)Cc3ccccc3)c12 [GSK2576924],0%
4,COc1cc(OC)cc(-c2cc3cnc(N)nc3nc2NC(=O)NC(C)(C)C)c1,0%
5,O=C(Nc1n[nH]c2cc(-c3ccccc3F)ccc12)C1CC1 [SB-733371],38%
6,CCCNC(=O)Nc1ccc(Oc2ncnc3ccn(C)c23)cc1,45%
7,COc1cc2ncn(-c3cc(OCc4ccncc4Br)c(C(N)=O)s3)c2cc1OC [GW854278],26%
8,Cc1nn2c(=O)cc(N3CCOCC3)nc2n1Cc1cccc(Cl)c1Cl [GSK2342769],0%
9,Cc1c(Cn2c(C)nn3c(=O)cc(N4CCO[C@H](C)C4)nc23)cccc1C(F)(F)F [GSK2373690],0%
10,COc1cc2nccc(Nc3ccc(OCc4ccc(NC(C)=O)cc4)cc3)c2cc1OC.Cl [GW440135],73%
11,Cc1cccc(-c2nc(Nc3ccc4c(cnn4C)c3)c3ccccc3n2)n1 [GW876731],9%
12,CCCC(=O)Nc1n[nH]c2ncc(-c3cccc4ccccc34)cc12 [SB-642057],0%
13,FC(F)(F)c1ccc(-c2ncn(CCCN3CCOCC3)c2-c2ccncc2)cc1 [SB-217780],14%
14,OCCCNc1nccc(-c2c(-c3cccc(C(F)(F)F)c3)nn3cc(C(F)(F)F)ccc23)n1 [GW630813],0%
15,COc1cc(Nc2nccc(N3CCC(NC(=O)C4COc5ccccc5O4)C3)n2)cc(OC)c1OC (centres unmarked) [GSK1379761],37%
16,CCc1ccc(-c2ccc3c(c2)-c2nn(C)cc2S(=O)(=O)N3C)cc1,30%
17,COc1cc(Nc2nccc(N3CCC(NC(=O)C(C)c4ccc(Cl)cc4)C3)n2)cc(OC)c1OC (centres unmarked) [GSK1379757],25%
18,CCS(=O)c1ccc(-c2coc3ccc(-c4nnc(C)o4)cc23)cc1 (centres unmarked),0%
19,O=C1NC(=O)C(c2ccccc2)=C1Nc1cccc(O)c1 [SB-390534],26%

row,Structure (SMILES),%Inh
1,COc1cccc(-n2cnc3c(N)ncnc32)c1 [SKF-97416],28%
2,COc1cc2ncn(-c3cc(OCc4ccncc4)c(C(N)=O)s3)c2cc1OC [GSK336313],0%
3,COC(=O)c1c(-c2ccccc2)c2cc(Br)ccc2c(=O)n1Cc1ccc(S(C)(=O)=O)cc1,9%
4,Nc1ncnc2c1ncn2-c1cccc(F)c1 [SKF-97560],47%
5,Nc1n[nH]c2nnc(-c3ccccc3)c(-c3ccccc3)c12 [GW554060],8%
6,Cc1ccc(-c2ccc3c(ccc4sc5c(c43)NC[C@@H](C)N=C5N(C)C)n2)cn1,0%
7,COc1cc2ncn(-c3cc(OCc4ccc(S(C)(=O)=O)cc4)c(C(N)=O)s3)c2cc1OC [GW869979],4%
8,Cl.NS(=O)(=O)c1cccc(Nc2cc(-c3ccc(F)cc3)n[nH]2)c1 [GW824645],88%
9,COc1cccc(C2=C(N(C)c3ccccc3)C(=O)NC2=O)c1 [SB-334865],0%
10,CCn1c(-c2ccoc2)nc2cnccc21 [SB-733887],0%
11,COc1cc2nccc(Nc3cccc(Oc4ccccc4)c3)c2cc1OC.Cl [GW284543],6%
12,CCC(=O)c1c(-c2ccccc2)c2cc(Cl)ccc2c(=O)n1Cc1cc(S(C)(=O)=O)n(CC(N)=O)n1,0%
13,CCn1c(-c2nonc2N)nc2ccccc21 [SB-693162/GW549034],20%
14,CN(C)c1cc(-c2ccc3c(N)n[nH]c3c2)nc(N)n1 [GSK2219329],0%
15,Cc1ccccc1COc1cc(-n2cnc3cc(Cl)ccc32)sc1C(N)=O [GW813349],8%
16,Cl.c1ccc(Cn2cnc3cc(Nc4ncnc5ccccc45)ccc32)cc1 [GW272142],0%
17,Nc1ncnc2c1ncn2-c1cccc2ccccc12 [SKF-97184],0%
18,COc1ccc(CNC(=O)NC2CCN(c3ccnc(Nc4ccc(F)cc4)n3)C2)cc1 (centres unmarked) [GSK1379706],16%
